Measurements published in PubChem BioAssay (NCATS).
Several values for one entry are separate records, joined by “and”; a condition that tells them apart may be missing. Equal entries are not always repeated. Records with an inconclusive call do not appear. Entries that show only a call come without a potency. Some compounds were tested as several samples or in several runs, with calls that do not always agree. Activity calls are given as the source filed them. Calls come from the whole dose curve; as a rule, active = well fitted curve in the direction sought with a large enough effect; inconclusive = small, poorly fitted or top-dose-only effect, or another doubt; inactive = no such curve, though single readings can be large; an effect the other way counts as inactive or inconclusive.

Tests used:
[1] = target: Glutathione peroxidase 1 (Homo sapiens) (UniProt P07203); assay: Primary qHTS Assay for Inhibitors of Recombinant Selenoprotein Glutathione Peroxidase 1 (GPX1) (AID 1845191); settings: recombinant GPX1, GR-coupled NADPH fluorescence, 15 min; series mostly up to 48.8 µM; note: nearly all actives have a fitted effect of over 65% in size; note: potency is the fitted concentration of half-maximal effect
Sequence of Glutathione peroxidase 1 (Homo sapiens) (P07203 whole entry, looked up): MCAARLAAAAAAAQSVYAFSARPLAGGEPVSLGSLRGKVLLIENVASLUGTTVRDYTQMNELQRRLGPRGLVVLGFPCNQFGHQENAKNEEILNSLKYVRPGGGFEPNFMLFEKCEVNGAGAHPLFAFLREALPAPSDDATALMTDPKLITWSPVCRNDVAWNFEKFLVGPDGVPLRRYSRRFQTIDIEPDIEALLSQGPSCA
Outline: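 GR-coupled assay: compounds preincubated 30 min at room temperature with GPX1, then reaction started with CHP; final 10 nM GPX1, 1 mM GSH, 0.5 mM CHP, 0.5 mM NADPH, 100 nM GR, 0.01% BSA, pH 7.5 Tris buffer. NADPH fluorescence (340/450 nm) read at 0 and 15 min.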

[2] = target: Phospholipid hydroperoxide glutathione peroxidase GPX4 (Homo sapiens) (UniProt P36969); assay: Primary qHTS Assay for Inhibitors of Recombinant Selenoprotein Glutathione Peroxidase 4 (GPX4) (AID 1845192); settings: recombinant GPX4, GR-coupled NADPH fluorescence, 15 min; series mostly up to 50 µM; note: nearly all actives have a fitted effect of over 65% in size; note: potency is the fitted concentration of half-maximal effect
Sequence of Phospholipid hydroperoxide glutathione peroxidase GPX4 (Homo sapiens) (P36969 whole entry, looked up): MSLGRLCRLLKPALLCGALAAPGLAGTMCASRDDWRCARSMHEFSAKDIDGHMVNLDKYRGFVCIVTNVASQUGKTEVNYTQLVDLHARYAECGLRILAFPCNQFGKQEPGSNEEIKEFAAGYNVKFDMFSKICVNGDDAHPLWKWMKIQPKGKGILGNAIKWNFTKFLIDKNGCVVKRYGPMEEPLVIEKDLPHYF
Outline: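 GR-coupled assay: recombinant GPX4 preincubated 30 min with compound at room temperature; final 200 nM GPX4, 1 mM GSH, 0.5 mM cumene hydroperoxide, 0.5 mM NADPH, 100 nM GR, 0.01% BSA, pH 7.5 Tris. NADPH fluorescence (340/450 nm) read at 0 and 15 min.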

[3] = target: Luciferin 4-monooxygenase (Photinus pyralis) (UniProt P08659); assay: Primary firefly luciferase (FLuc) qHTS assay for identification of artifact compounds. (AID 1845220); settings: purified firefly luciferase, luminescence, 5 min; series mostly up to 54.1 µM; note: nearly all actives have a fitted effect of over 60% in size
Outline: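 Enzymatic FLuc inhibition assay: compounds pre-exposed to luciferin/ATP (10 uM each) for 15 min, then purified P. pyralis enzyme at 10 nM added. Read-out: luminescence at 5 min.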

[4] = Primary fluorescence-based thiol-reactive (MSTI) qHTS assay for identification of artifact compounds. (AID 1845221); settings: MSTI thiol-reactivity probe, 1 h; series mostly up to 53.8 µM; note: nearly all actives have a fitted effect of over 65% in size; note: potency is the fitted concentration of half-maximal effect;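 for activity change, negative = thiol reactive: thiol-reactive compounds lower the probe fluorescence signal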
Outline: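 Reactivity toward the thiol probe MSTI (4 uM) is scored by fluorescence at Ex/Em 525/598 nm after 1 h at room temperature. Acetyl-MSTI and MSTI define the activity scale.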

[5] = system: Nanoluciferase (engineered Oplophorus gracilirostris luciferase); assay: Primary Nanoluciferase (NLuc) qHTS assay for identification of artifact compounds. (AID 1845222); settings: NLuc-conditioned medium, Nano-Glo luminescence, 5 min; series mostly up to 54.1 µM;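 note: NLuc secreted into diluted conditioned medium of S16 cells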
Outline: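 S16 cell supernatant NLuc, 1:55; cpds qHTS; 15 min RT dark; Nano-Glo substrate 1:100, 5 min; luminescence; Hill fit of % inhibition.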

[6] = Primary redox qHTS assay for identification of artifact compounds. (AID 1845223); settings: Amplex Red/HRP redox cycling with DTT, fluorescence; series mostly up to 53.8 µM
Outline: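 Amplex Red (25 uM) and HRP (250 mU/mL) in HBSS, with compounds for 15 min, then 250 uM DTT for 30 min, room temperature, dark. Fluorescence 525/598 nm read; normalized to DMSO and 10 uM DA3003; Hill fit.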

COc1ccc(NC(=O)C2C[C@H](C)CC[C@H]2C(C)C)cc1 (some centres not stated)
Potency [1]: inactive | Potency [2]: inactive | Potency [3]: inactive | Potency [4]: inactive | Potency [5]: inactive | Potency [6]: inactive

O=C1C(Cc2ccc(O)cc2)N2C(=O)CCN(C(=O)NCc3ccccc3)C2CN1Cc1cccc2ccccc12 (configuration not stated)
Potency [1]: inactive | Potency [2]: inactive | Potency [3]: inactive | Potency [4]: inactive | Potency [5]: inactive | Potency [6]: inactive

C=C1C(=O)OC2/C=C(\C)CC3C=C(CC/C=C(\C)CCC12)C(=O)O3 (configuration not stated)
Potency [1]: inactive | Potency [2]: inactive | Potency [3]: inactive | Potency [4]: inactive | Potency [5]: inactive | Potency [6]: inactive

CC(C)(O)C1CC(=O)C2(C)C(CCC3(C)C(c4ccoc4)OC(=O)C4OC432)C12CCC(=O)OC2 (configuration not stated)
Potency [1]: inactive | Potency [2]: inactive | Potency [3]: inactive | Potency [4]: inactive | Potency [5]: inactive | Potency [6]: inactive

Cn1cc(-c2ccc3c(c2)CCN3C(=O)Cc2cccc(C(F)(F)F)c2)c2c(N)ncnc21
Potency [1]: inactive and 18.3 µM (active) | Potency [2]: inactive | Potency [3]: inactive | Potency [4]: 29.9 µM (active) | Potency [5]: inactive | Potency [6]: inactive

O=C(Nc1ccccc1Cl)c1cnc2ccc(C3CCNCC3)cn12
Potency [1]: inactive | Potency [2]: inactive | Potency [3]: inactive | Potency [4]: inactive | Potency [5]: inactive | Potency [6]: inactive

CC(=O)OC1C(OC(=O)c2ccccc2)C2C(C)(C)CCC(OC(C)=O)C2(C)C23CCC(C)(C2)C(=O)CC13 (configuration not stated)
Potency [1]: inactive | Potency [2]: inactive | Potency [3]: inactive | Potency [4]: inactive | Potency [5]: inactive | Potency [6]: inactive

C=C1CC[C@@H]2[C@](C)(CO)[C@H](O)CC[C@@]2(C)[C@@H]1C/C=C1/C(=O)OCC1O (some centres not stated)
Potency [1]: inactive | Potency [2]: inactive | Potency [3]: inactive | Potency [4]: inactive | Potency [5]: inactive | Potency [6]: inactive

NC(N)=N/N=C/c1ccccc1Cl
Potency [1]: inactive | Potency [2]: inactive | Potency [3]: inactive | Potency [4]: inactive | Potency [5]: inactive | Potency [6]: inactive

O=S(=O)(NCc1cccc2ccccc12)c1cc(Cl)c(Oc2cccc(N3CCNCC3)c2)s1
Potency [1]: inactive | Potency [2]: inactive | Potency [3]: inactive | Potency [4]: inactive | Potency [5]: inactive | Potency [6]: inactive

C[C@H]1CC[C@@]2(OC1)O[C@H]1CC3[C@@H]4CC[C@@H]5C[C@@H](O[C@@H]6O[C@H](CO)[C@@H](O[C@@H]7O[C@H](CO[C@@H]8OC[C@@H](O)[C@H](O)[C@H]8O)[C@@H](O[C@@H]8O[C@H](CO)[C@H](O)[C@H](O)[C@H]8O)[C@H](O)[C@H]7O)[C@H](O)[C@H]6O)CC[C@]5(C)C4CC[C@]3(C)[C@H]1[C@@H]2C (some centres not stated)
Potency [1]: inactive | Potency [2]: inactive | activity change, negative = inhibition [3]: 2.09% [at 11.6 µM] (inactive) | activity change, negative = thiol reactive [4]: 133% [at 11.5 µM] (inactive) | activity, negative = inhibition [5]: 2.05% [at 11.6 µM] (inactive) | redox activity (% of DA3003) [6]: 17.1% [at 11.5 µM] (inactive)

CC1=C2C[C@@]3(C)C(CCC[C@@H]3C)C(O)C2OC1=O (some centres not stated)
Potency [1]: inactive | Potency [2]: inactive | Potency [3]: inactive | Potency [4]: inactive | Potency [5]: inactive | Potency [6]: inactive

Cc1cc(C(=O)Nc2cc(Oc3ccc4nc(NC(=O)C5CC5)cn4n3)ccc2C)n(C)n1
Potency [1]: inactive | Potency [2]: 25.5 µM (active) | Potency [3]: inactive | Potency [4]: inactive | Potency [5]: inactive | Potency [6]: inactive

O=[N+]([O-])c1cn2c(n1)OC[C@@H](OCc1ccc(-c3ccc(OC(F)(F)F)cc3)nc1)C2
Potency [1]: inactive | Potency [2]: inactive | Potency [3]: inactive | Potency [4]: inactive | Potency [5]: inactive | Potency [6]: inactive

O=C(CN1C2=NCCN2c2ccccc21)c1ccc(-c2ccccc2)cc1
Potency [1]: inactive | Potency [2]: inactive | Potency [3]: inactive | Potency [4]: inactive | Potency [5]: inactive | Potency [6]: inactive

C[C@@H](O[C@H]1OCCN(Cc2nn(P(=O)(O)O)c(=O)[nH]2)[C@H]1c1ccc(F)cc1)c1cc(C(F)(F)F)cc(C(F)(F)F)c1
Potency [1]: inactive | Potency [2]: inactive | Potency [3]: inactive | Potency [4]: inactive | Potency [5]: inactive | Potency [6]: inactive

O=C(NCCN1CCN(c2cccc3c2OCCO3)CC1)c1ccc(F)cc1
Potency [1]: inactive | Potency [2]: inactive | Potency [3]: inactive | Potency [4]: inactive | Potency [5]: inactive | Potency [6]: inactive

CCC(CC)C(=O)OC12C(OC(=O)C(C)C)C(C)C3(O)C(C=C(CO)CC4(O)C(=O)C(C)=CC43)C1C2(C)C (configuration not stated)
Potency [1]: inactive | Potency [2]: inactive | Potency [3]: inactive | Potency [4]: inactive | Potency [5]: inactive | Potency [6]: inactive

C/C=C/CCC1Cc2cc(O)c(CCCC)c(O)c2C(=O)O1 (configuration not stated)
Potency [1]: inactive | Potency [2]: inactive | Potency [3]: inactive | Potency [4]: inactive | Potency [5]: inactive | Potency [6]: inactive

CC1(C)CCC2(C(=O)OC3OC(COC4OC(CO)C(O)C(O)C4O)C(O)C(O)C3O)CCC3(C)C(=CCC4C5(C)CCC(OC6OCC(O)C(O)C6O)C(C)(C)C5CCC43C)C2C1O (configuration not stated)
Potency [1]: inactive | Potency [2]: inactive | activity change, negative = inhibition [3]: 0.58% [at 11.6 µM] (inactive) | activity change, negative = thiol reactive [4]: 122% [at 11.5 µM] (inactive) | activity, negative = inhibition [5]: -1.73% [at 11.6 µM] (inactive) | redox activity (% of DA3003) [6]: 18.7% [at 11.5 µM] (inactive)

CC(=O)C=C=C1C(C)(C)CC(O)CC1(C)O[C@@H]1O[C@H](CO[C@H]2OC[C@](O)(CO)[C@H]2O)[C@@H](O)[C@H](O)[C@H]1O (some centres not stated)
Potency [1]: inactive | Potency [2]: inactive | Potency [3]: inactive | Potency [4]: 5.19 µM (active) | Potency [5]: inactive | Potency [6]: inactive

Nc1ncnc2c1c(-c1ccc(Cl)cc1)nn2-c1cccc(-c2cnnn2Cc2cccc(-c3ccccc3)c2)c1
Potency [1]: inactive | Potency [2]: inactive | Potency [3]: inactive | Potency [4]: inactive | Potency [5]: inactive | Potency [6]: inactive
